“And” between values parts separate entries of the source, which are not always exact repeats. Equal values may be shown once. The campaign covered roughly 73,000 compounds. About 2,500 (3.4%) were called active. Roughly 7% stayed inconclusive and do not appear here. Calls come from the whole dose curve; as a rule, active = well fitted inhibition curve with a large enough effect; inconclusive = small, poorly fitted or top-dose-only effect; inactive = no such curve, though single readings can be large or run the other way. The entries come from a sample that favours actives as a whole. Entries that show only a call come without a potency.
Potency is the fitted concentration of half-maximal effect.

Sequence of 3-hydroxyacyl-CoA dehydrogenase type-2 (Homo sapiens) (Q99714 whole entry, looked up): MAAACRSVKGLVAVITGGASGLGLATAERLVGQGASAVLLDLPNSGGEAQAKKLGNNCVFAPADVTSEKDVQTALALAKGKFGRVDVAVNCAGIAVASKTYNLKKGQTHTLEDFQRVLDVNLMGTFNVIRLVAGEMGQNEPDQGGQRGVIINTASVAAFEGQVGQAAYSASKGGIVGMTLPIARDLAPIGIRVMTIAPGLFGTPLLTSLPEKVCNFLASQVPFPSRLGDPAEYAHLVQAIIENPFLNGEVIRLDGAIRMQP
Sequence of 3-hydroxyacyl-CoA dehydrogenase type-2 (Homo sapiens) (Q99714 whole entry, looked up): as above

This experiment concerns the target 3-hydroxyacyl-CoA dehydrogenase type-2 (Homo sapiens) (UniProt Q99714). In words: qHTS Assay for Inhibitors of HADH2 (Hydroxyacyl-Coenzyme A Dehydrogenase, Type II). Note: nearly all actives have a fitted effect of over 60% in size. The note with it: recombinant HADH2, NADH fluorescence, beta-hydroxybutyryl-CoA; series mostly up to 57.1 µM. The text has this: Assay Overview: NIH Molecular Libraries Screening Centers Network [MLSCN] NIH Chemical Genomics Center [NCGC] Structural Genomics Consortium [SGC] Grant Number: None HADH2: Hydroxyacyl-Coenzyme A dehydrogenase, type II, was supplied by researchers at the Structural Genomics Consortium, Oxford University lab (PI Udo Oppermann). The mitochondrial enzyme 17-hydroxysteroid dehydrogenase type 10 (HSD17-10) previously classified as type II hydroxyacyl-CoA dehydrogenase (HADH2) catalyzes the NAD+ dependent oxidation of a variety of substrates including acyl-CoAs, androgens and neurosteroids as well as bile acids(Shafqat N, Marschall HU, Filling C, et al. Biochemical Journal. 2003;376(Pt 1):49-60). The role in neurodegeneration by binding to amyloid-peptide led to its identification (Oppermann UC, et al FEBS Letters. 1999;451(3):238-242 and Yan SD, et al. Nature. 1997;389(6652):689-695), and mutations in its gene appear to be causative for 2-methyl-3-hydroxybutyryl-CoA dehydrogenase deficiency (Ofman R, et al. American Journal of Human Genetics. 2003;72(5):1300-1307). The enzyme was produced by E.coli fermentation as His-tagged recombinant for the purpose of X-ray structure determination, and had been mass-spectrometry characterized. Inhibition of HADH2 activity was screened by utilizing beta-hydroxybutyryl coenzyme A as an electron donor and NAD+ as an electron acceptor/cofactor. An increase in the fluorescence intensity due to conversion of NAD+ to NADH was used to measure the enzyme activity.
Assay Protocol: Buffer: 100 mM Tris-HCl pH 9.0, containing 0.01 % Tween-20. Reagents/Controls: Buffer in columns 3 and 4 as negative control (no enzyme). Substrate/cofactor solution: 1 mM NAD+ and 90 uM beta-hydroxybutyryl coenzyme A (Sigma-Aldrich, St. Louis, MO) final concentrations dispensed throughout the plate. Enzyme: 20 nM HADH2 final concentration in columns 1, 2, 5-48. Column 1 is neutral (100% activity). Column 2 contained titration of apomorphine (Sigma-Aldrich, A 4393, PubChem CID 2215, top concentration 500 uM, then 1:2 dilution in duplicate) Assay Steps: Three uL of enzyme were dispensed to 1536-well Greiner black solid bottom plates. Compounds and controls (23 nL) were transferred via Kalypsys PinTool. The plates were incubated for 15 min at room temperature, and then 1 uL of substrate/cofactor solution was added to start the reaction. The plates were immediately transferred to and read every 30 seconds for 4 min on ViewLux High-throughput CCD imager (Perkin-Elmer) using 360 nm excitation and 450 nm emission fluorescence protocol. The fluorescence intensity difference between the last and the first time points was used to compute reaction progress.
Turning to `COC(=O)N(c1ccc(OC)cc1)P1(=S)OCCC(C)O1` (stereo not given), the Potency is 1 µM (active).

On to `Cc1cc(-c2ccc(N)c(C)c2)ccc1N`, for which the Potency entry was “inactive”. As for `CC(Cl)Cl`, the Potency entry was “inactive”. With `CC(C)(O/N=C(\C(=O)N[C@@H]1C(=O)N2C(C(=O)[O-])=C(C[n+]3ccccc3)CS[C@@H]12)c1csc(N)n1)C(=O)O`, the Potency is 7.94 µM (active). The same measure, in the same setting: the entry for `ClC(Cl)(Cl)c1ccccc1` is “inactive”. In the case of `O=C(O)C(=O)Cc1ccc2c(c1)OCO2`, the activity change, negative = inhibition is -12.9% [at 11.4 µM] (inactive). The same measure, in the same setting: to `CC(=O)O[C@H]1CC[C@@]2(C)[C@@H](CC[C@H]3[C@H]2CC(=O)[C@]2(C)[C@@H]3C[C@@H](N3CC3)[C@H]2C(C)=O)C1` belongs 16.9% [at 11.4 µM] (inactive).

For `CCCCN1C2CCC1CC(OC(c1ccc(F)cc1)c1ccc(F)cc1)C2` (stereo not given), the Potency entry is “inactive”. Same read-out and setting: to `Fc1ccc(C(OCCN2CCN(C/C=C\c3ccccc3)CC2)c2ccc(F)cc2)cc1` belongs “inactive”. On the same count and under the same terms, to `CC(=O)c1c(O)c(C)c(O)c(Cc2c(O)c3c(c(C(=O)/C=C\c4ccccc4)c2O)OC(C)(C)C=C3)c1O` belongs 12.6 µM (active) and 1 µM (active); to `Clc1ccccc1`, “inactive”; to `Nc1ccc(Cc2ccc(N)c(Cl)c2)cc1Cl`, “inactive”.

For the compound `CCOC(=O)c1c(-c2ccccc2)oc2ccc(OC(=O)N(C)C)cc12`, the Potency is 7.94 µM (active). As for `O=C1C2(Cl)C3(Cl)C4(Cl)C(Cl)(Cl)C5(Cl)C3(Cl)C1(Cl)C5(Cl)C24Cl` (stereo not given), the Potency entry was “inactive”.

For the compound `COc1ccc(CN2CCN(c3ccccc3F)CC2)c(OC)c1`, the activity change, negative = inhibition is -2.55% [at 11.4 µM] (inactive). With `NC[C@H](O)c1ccc(O)cc1`, the Potency result is “inactive”. As to `O=[N+]([O-])c1ccc(Cl)c(Cl)c1`, the Potency was 31.6 µM (active). Still for that read-out and setting: to `C/C(=C\C=C/[C@@H](C)C(=O)O)[C@H]1CN[C@H](C(=O)O)[C@@H]1CC(=O)O` belongs “inactive”. In the case of `ClCCBr`, the Potency entry is “inactive”. On the same count and under the same terms, the entry for `Clc1ccc([C@@H]2C[C@H]3CC[C@@H]2N3)cn1` is “inactive”. Still for that read-out and setting: the entry for `CC[C@]1(O)C(=O)OCc2c1cc1n(c2=O)Cc2cc3ccccc3nc2-1` is “inactive”. For `NCC[Se][Se]CCN`, the activity change, negative = inhibition is 1.13% [at 11.4 µM] (inactive). Regarding `Cc1cccc([C@H](C)c2cnc[nH]2)c1C`, the Potency entry was “inactive”. As for `C[C@@]12CC[C@H]3[C@@H](CC[C@]4(O)C[C@H](O)CC[C@@]34C=O)[C@]1(O)CC[C@@H]2C1=CC(=O)OC1`, the Potency entry is “inactive”. Same read-out and setting: the entry for `c1ccc(CN2CC[C@@]3(CCCNC3)C2)cc1` is “inactive”. `CC(C)(c1ccccc1)c1ccc(O)cc1`: the Potency result was “inactive”. On the same count and under the same terms, to `BrC1C(Br)C(Br)C(Br)C(Br)C1Br` (stereo not given) belongs 25.1 µM (active).

As to `Nc1ccc([N+](=O)[O-])cc1`, the Potency entry was “inactive”.

With `C[C@H](Br)C(=O)N[C@H](CO)C(=O)O`, the activity change, negative = inhibition was -0.293% [at 11.4 µM] (inactive). Take `N[C@H](Cc1o[nH]c(=O)c1Cl)C(=O)O`: the Potency result was “inactive”.

The record behind these values is PubChem BioAssay AID886 (National Center for Advancing Translational Sciences (NCATS), 2007).
